Sfp inh – inhibitors of Bacillus subtilis Sfp phosphopantetheinyl transferase; Q9F4F7; Biochemical Sfp PPTase activity, qHTS; Potency, µM, for the others: largest response in the series, negative = inhibition, most hits filed as inhibitors; 310,000 tested, 3.5% active; AID 1490;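 further: the enzyme is Sfp with the accession as filed and its product quenches rhodamine fluorescence; potency means the concentration at half of the fitted maximal effect; 0% = enzyme reaction without inhibitor and -100% = no enzyme wells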
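Reaction rates are the 30-min fluorescence difference (ex 525, em 598 nm) in wells containing 15 nM Sfp, 5 uM rhodamine-CoA and 12.5 uM BHQ-2-YbbR at pH 7.6 with 10 mM MgCl2.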
Giardia kill – Giardia lamblia killing; Giardia lamblia trophozoite viability; activity change, % at 7.66 µM, hits read low; 340,000 tested, 0.15% active; AID 540267; in the data active means activity change below about -80%; inconclusive means between about -30% and that limit;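 further: parasites exposed to compound for two days anaerobically before the ATP read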
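ATP-content bioluminescence gauges trophozoite survival. Cells (100/well) receive compound and incubate anaerobically for 48 hrs at 37 deg C; detection reagent follows for 15-30 min at room temperature.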
Coupling enz – inhibits coupling enzyme system, counter-screen for aldolase hits. coupling enzyme system counterscreen, AmpLite Red fluorescence. 290,000 tested, 0.67% active. activity change, negative = inhibition, % at 58.2 µM, hits read low; in the data active means activity change below about -30%
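Fluorescence at 525 nm excitation and 598 nm emission measured inhibition of the coupled detection system without aldolase. Compounds (at 57.5 uM final) were preincubated 10 min at room temperature with coupling enzyme reagent before a 20 min substrate/AmpLite Red step.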
ELG1 repair inh – ELG1-dependent DNA repair inhibition. HEK293T ELG1-luciferase reporter, luminescence, 16 h; DNA damage induced by 5-fluorouridine. 330,000 tested, 2.3% active. Potency, µM (series often up to 46.1 µM), without a hit: top-dose activity change, negative = inhibition, hits mostly inhibitors; further: potency means the concentration at half of the fitted maximal effect; nearly all actives have a fitted effect of over 55% in size
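Luminescence from the luciferase reporter, measured 30 min after ONE-Glo reagent at room temperature, was the read-out. Beforehand, 2,000 cells per well were exposed for 16 hr at 37 °C to 5-fluorouridine together with compound or vehicle.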
Active calls of the source: *; ? = inconclusive; / = no result shown. Only some compounds are listed: those with a hit (about 5.5% of all), similar ones and a draw of the others. Unless noted, the call rests on the fitted dose curve; in most records, active means well fitted curve in the direction sought with a large enough effect; inconclusive means small, poorly fitted or top-dose-only effect, or another doubt; inactive means no such curve, though single readings can be large; an effect the other way counts as inactive or inconclusive. Unless noted, on the % scale 0 is the no-effect control and ±100 the full control effect.

SMILES	Sfp inh	Giardia kill	Coupling enz	ELG1 repair inh
CC(C)(C)c1ccc(C(=O)CCCSC2=C(C#N)C(c3ccco3)C3=C(CCCC3=O)N2)cc1 (stereo not given)	50µM*	28	-2	?
O=S(=O)(c1ccc2nc(Nc3ccccc3)ccc2c1)N1CCCCC1	50µM*	-8	-4	-28%
CCN1C(=O)[C@H]2[C@@H](c3ccc(-c4cccc(Cl)c4)c(OC)c3)N3CCC[C@@]3(C(=O)OC)[C@H]2C1=O	/	1	/	-6%
COc1ccc(COc2ccccc2C(=O)NCc2ccccc2)cc1F	-2%	10	2	26µM*
O=C(N/N=C/c1ccc(Cl)cc1Cl)c1cccc(F)c1	20µM*	-10	1	?
COc1ccc(-c2cnnc(N/N=C/c3ccc(-c4ccc([N+](=O)[O-])cc4)o3)n2)cc1	?	-6	-4	?
O=S(=O)(c1ccc2ccccc2c1)N1CCC(c2nc(-c3ccncc3)no2)CC1	-18%	18	3	13µM*
COc1ccc(C(=O)Nc2ccccc2C(=O)N/N=C/c2cccc3ccccc23)cc1	16%	-95*	1	?
Cn1cnc(S(=O)(=O)NC2CCN(Cc3ccccc3)CC2)c1	13%	-6	-1	9%
Cc1ccc(C(=O)NNC(=O)Cn2nnc3ccccc32)cc1	14%	-15	-1	?
Cc1ccc2[nH]c(O)c(N=Nc3ccccc3C)c2c1	35µM*	-2	-9	13%
CCOc1ccc(NC(=O)C2CCC(CNc3c(N4CCCCC4)c(=O)c3=O)CC2)cc1 (stereo not given)	-6%	5	2	?
O=C(NCc1ccccc1)c1sc(=S)n2c1[nH]c(=O)c1ccccc12	8%	-3	/	0%
CCCc1cc(C(=O)Nc2sc3c(c2C#N)CCC3)no1	50µM*	3	4	-4%
CN(C)c1cccc(NC(=O)c2ccco2)c1	-3%	-7	-6	?
CCCNC(=O)N1N=C(c2ccc(N)cc2)c2cc3c(cc2[C@H]1C)OCO3	-9%	/	5	/
Cc1ccc(-c2csc3n[nH]c(=S)n23)cc1	13µM*	43	0	0%
C=CCN1CCc2c(cc(O)c(O)c2Cl)C(c2ccccc2)C1 (stereo not given)	?	7	-8	?
COc1ccccc1N(C)S(=O)(=O)c1ccc(Cl)c(C(=O)NCc2ccco2)c1	/	5	/	21µM*
O=C(CCCCCNc1nc(=S)[nH]c2ccccc12)N1CCN(c2ccccn2)CC1	-7%	/	-1	?
COc1ccccc1N1CCN(C2CCCN(C(=O)c3ccoc3C)C2)CC1 (stereo not given)	4%	17	2	-12%
Cc1onc(-c2ccccc2)c1C(=O)NC1CCC(C)CC1 (stereo not given)	/	-3	/	2%
O=C(Nc1nnc(COc2ccc(F)cc2)s1)c1cccs1	1%	1	0	13%
O=C(CSc1nnc(-c2ccncc2)n1Cc1ccco1)N1c2ccccc2Sc2ccc(Cl)cc21	?	3	6	23µM*
COc1ccccc1-c1sc2ccccc2c1-c1ccc2c(c1)OCCO2	/	-8	/	?
SMILES	Sfp inh	Giardia kill	Coupling enz	ELG1 repair inh
CC(=O)c1ccc(N2CCN(C(=O)C3CCN(S(=O)(=O)c4ccc(F)cc4)CC3)CC2)cc1	/	-24	/	?
CCN(CC)S(=O)(=O)c1ccc2c(c1)nc(SCC(=O)N1CCCCCC1)n2-c1ccc(OC)cc1	6%	-7	-1	5.2µM*
COc1cc(NC(=O)COc2ccc(-n3cnnn3)cc2)cc(OC)c1OC	/	-18	/	?
COc1ccc(Br)cc1C1CC(=O)N2CN(Cc3ccccc3)CSC2=C1C#N (stereo not given)	2.2µM*	21	-6	2%
COc1ccc(C)cc1Nc1nc(-c2c[nH]c3ccccc23)cs1	28µM*	-14	-3	10%
Cc1cccc(N2CCN(C(=O)c3cccc(N4C(=O)C5C6C=CC(C6)C5C4=O)c3)CC2C)c1 (stereo not given)	5%	24	2	13µM*
Cc1ccc(S(=O)(=O)n2ccc3c(OCCOCCNCc4ccc(F)cc4)cccc32)cc1	71µM*	6	-1	?
O=C1NC(=O)/C(=C/c2ccc(-c3cccc([N+](=O)[O-])c3)o2)S1	89µM*	-6	1	-14%
COc1ccc(N(CCCN2C(=O)c3cccc4cccc(c34)C2=O)C(=O)c2cccc(OC)c2)cc1	2%	4	4	18µM*
CC(=O)c1ccc(-c2cccc(-c3cc(=O)oc4ccc(C(C)(C)C)cc34)c2)cc1	-11%	11	-3	-20%
Cc1ncc([N+](=O)[O-])n1CCOC(=O)NC(NCc1cccnc1)C(Cl)(Cl)Cl (stereo not given)	17%	-92*	4	-1%
O=C(c1csnn1)N1CCC2(CCCN(c3ccc(-c4ccccc4)cc3)C2)CC1	-9%	/	0	/
COC(CNC(=O)C1CCCN1C(=O)OCc1ccccc1)OC (stereo not given)	2%	16	0	8%
N=C(N)SCc1ccccn1	5%	2	-80*	?
COC(=O)c1sc2nc(C)nc(SCC(=O)Nc3sccc3C(N)=O)c2c1C	/	2	/	?
O=C(NCCCN1CCCCC1)C1CCN(c2ncnc3c2nc2n3CCCCC2)CC1	12%	-7	0	-2%
C/C(=N\NC(=O)c1ccccc1)c1ccccc1F	5%	24	-1	?
Cn1ncc(Br)c1NC(=O)CSc1ccc(Cl)cc1	-9%	3	-1	7.3µM*
COc1cc2c(cc1OC)CN(C(=O)CSc1nnc3scc(-c4ccccc4)n13)CC2	71µM*	1	-6	-26%
Cc1cc(=O)[nH]c(N/N=C/c2ccc(O)c(O)c2)n1	?	9	-9	0%
Cc1ccccc1N(Cc1cc(=O)[nH]c2ccccc12)C(=O)C(C)C	0%	-1	5	8%
O=C(c1ccccc1)N1CCN(Cc2ccc3c(c2)OCO3)CC1	7%	-19	0	-17%
Cc1ccc(N/N=C/c2cccnc2)cc1	-15%	29	3	?
CCOC(=O)c1c(C)nc2c(c1-c1ccccc1)C(=O)c1ccccc1-2	-10%	-8	5	?
CN(CC(=O)Nc1sc2c(c1C#N)CCCCC2)Cc1nc2ccccc2c(=O)[nH]1	11%	-2	0	23µM*
COCCN=c1scc(-c2ccco2)n1/N=C/c1ccc(O)c(O)c1O	-93%	6	-51*	20%
CCOc1cc(CNCc2ccccc2)ccc1OCc1ccc(Cl)cc1	-27%	23	-1	?
Cc1cc(C(=O)NCc2ccco2)c2cc(F)ccc2n1	-1%	-20	5	4%

From PubChem
